Where “and” joins values, the source holds several entries; their conditions need not be identical. Equal entries are not always repeated. Records with an inconclusive call do not appear. A structure can be active in one record and inactive in another. Calls of active or inactive are those of the source. Unless noted, the call rests on the fitted dose curve; in most records, active means well fitted curve in the direction sought with a large enough effect in the repeat runs; inconclusive means weak or mixed curves; inactive means no such curve, though single readings can be large; an effect the other way counts as inactive or inconclusive.
Legend:
[1] = qHTS assay to test for compound auto fluorescence at 535 nm (green) in HEK293 cells (AID 720680)
[2] = qHTS assay to test for compound auto fluorescence at 460 nm (blue) in HEK293 cell free culture (AID 720681)
Summary of the method: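 Blue fluorescence (Ex 405/Em 460 nm, triamterene-equivalent) was read immediately after pin transfer of compound or DMSO into medium (DMEM, 10% FBS) without cells.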

[3] = qHTS assay to test for compound auto fluorescence at 535 nm (green) in HEK293 cell free culture (AID 720682)
Summary of the method: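 Measurement is a direct plate read of green fluorescence (485 nm in, 535 nm out) after compound addition to serum-supplemented DMEM lacking cells, with fluorescein used to express intensities.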

[4] = qHTS assay to test for compound auto fluorescence at 590 nm (red) in HEK293 cell free culture (AID 720683)
Summary of the method: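 Red-channel autofluorescence of compounds in culture medium (DMEM, 10% FBS), no cells, measured at 540/590 nm. Rose Bengal sodium is the reference fluorophore for equivalence.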

[5] = qHTS assay to test for compound auto fluorescence at 590 nm (red) in HepG2 cell free culture (AID 720684)
Summary of the method: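 Plate contents were MEM with 10% FBS plus test compound or DMSO, no cells. Fluorescence was recorded with 540 nm excitation and 590 nm emission.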

[6] = qHTS assay to test for compound auto fluorescence at 460 nm (blue) in HepG2 cell free culture (AID 720685)
Summary of the method: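 Compound (23 nL) or DMSO pinned into cell-free MEM with 10% FBS; blue fluorescence read at 405/460 nm excitation/emission, expressed as auto-fluorescence equivalency to triamterene.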

[7] = qHTS assay to test for compound auto fluorescence at 535 nm (green) in HepG2 cell free culture (AID 720686)
[8] = qHTS assay to test for compound auto fluorescence at 460 nm (blue) in HepG2 cells (AID 720687)
Summary of the method: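 Blue-channel autofluorescence (Ex/Em 405/460 nm, triamterene-equivalent) was measured after 1 hr compound exposure at 37 C, 5% CO2. Cells were HepG2, plated overnight at 37 C in MEM plus 10% FBS.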

[9] = target: Glucocorticoid receptor (Homo sapiens) (UniProt P04150); test: qHTS assay to identify small molecule agonists of the glucocorticoid receptor (GR) signaling pathway (AID 720691; active means well fitted activation curve with a large enough effect in the signal ratio in the repeat runs, not every such curve was filed as active; the % refers to the signal ratio)
Summary of the method: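 GR-bla HeLa cells (beta-lactamase reporter under glucocorticoid response element) were plated 4 h at 37 C/5% CO2, given compounds in DMSO, and incubated 18 h at 37 C. LiveBLAzer B/G FRET substrate was added for 2 h at room temperature, then fluorescence intensity read.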

[10] = target: Glucocorticoid receptor (Homo sapiens) (UniProt P04150); test: qHTS assay to identify small molecule antagonists of the glucocorticoid receptor (GR) signaling pathway (AID 720692; active means well fitted inhibition curve with a large enough effect in the signal ratio in the repeat runs, not every such curve was filed as active; the % refers to the signal ratio)
Summary of the method: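 GR-bla HeLa cells (beta-lactamase reporter under glucocorticoid response element) were pre-plated 4 h at 37 C, treated with compounds plus 5 nM dexamethasone (final) for 18 h, then read by LiveBLAzer B/G FRET fluorescence after 2 h.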

[11] = qHTS assay to identify small molecule antagonists of the glucocorticoid receptor (GR) signaling pathway - cell viability counter screen (AID 720693); further: nearly all actives have a fitted effect of over 55% in size; further: potency means the concentration at half of the fitted maximal effect
[12] = qHTS assay for identifying genotoxic compounds that show differential cytotoxicity against isogenic chicken DT40 cell lines with known DNA damage response pathways - wild type cell line (AID 743012); further: nearly all actives have a fitted effect of over 60% in size
Summary of the method: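 Parental DNA repair-proficient DT40 cells, 300 per well, were pre-incubated ~0.5 h at 37 C/5% CO2, pin-dosed with compounds in DMSO, then incubated 40 h. Viability was read as CellTiter-Glo luminescence after 30 min at room temperature.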

[13] = qHTS assay for identifying genotoxic compounds that show differential cytotoxicity against isogenic chicken DT40 cell lines with known DNA damage response pathways - Rev3 mutant cell line (AID 743014); further: nearly all actives have a fitted effect of over 55% in size; further: potency means the concentration at half of the fitted maximal effect
[14] = qHTS assay for identifying genotoxic compounds that show differential cytotoxicity against isogenic chicken DT40 cell lines with known DNA damage response pathways - Rad54/Ku70 mutant cell line (AID 743015); further: nearly all actives have a fitted effect of over 60% in size; further: potency means the concentration at half of the fitted maximal effect
[15] = qHTS assay to identify small molecule antagonists of the androgen receptor (AR) signaling pathway - cell viability counter screen (AID 743033; further: nearly all actives have a fitted effect of over 45% in size)
[16] = qHTS assay to identify small molecule antagonists of the androgen receptor (AR) signaling pathway using the MDA cell line - cell viability counter screen (AID 743041; further: nearly all actives have a fitted effect of over 45% in size)
Summary of the method: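 R1881-driven MDA-kb2 AR-luc cells, 3,000/well, were dosed with library compounds for 16 h; cell health came from CellTiter-Fluor fluorescence in the reporter wells.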

[17] = qHTS assay to identify small molecule antagonists of the thyroid receptor (TR) signaling pathway - cell viability counter screen (AID 743064); further: nearly all actives have a fitted effect of over 50% in size; further: potency means the concentration at half of the fitted maximal effect
Summary of the method: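 Compounds were tested on GH3.TRE-Luc cells in the presence of T3 at 1 nM final. Following 23.5 h at 37 °C, cell viability was quantified by CellTiter-Fluor.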

[18] = qHTS assay to identify small molecule antagonists of the thyroid receptor (TR) signaling pathway (AID 743065); further: nearly all actives have a fitted effect of over 55% in size; further: potency means the concentration at half of the fitted maximal effect
Summary of the method: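 Antagonism measured as loss of luciferase signal in GH3 cells stably carrying a TRE-luciferase reporter, co-treated with compound and T3 (1 nM final) for 23.5 h at 37 C. Viability was read in the same well by CellTiter-Fluor.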

[19] = target: Androgen receptor (Homo sapiens) (UniProt P10275); test: qHTS assay to identify small molecule antagonists of the androgen receptor (AR) signaling pathway (AID 743035; active means well fitted inhibition curve with a large enough effect in the signal ratio in the repeat runs, not every such curve was filed as active; the % refers to the signal ratio)
Summary of the method: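 HEK293 cells stably carrying a UAS-driven beta-lactamase reporter (AR-UAS-bla GripTite) were plated for 4 h at 37C, then given compound and the agonist R1881 and incubated 16 h. Reporter activity was read by LiveBLAzer B/G FRET fluorescence after 2 h at room temperature.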

[20] = target: Androgen receptor (Homo sapiens) (UniProt P10275); test: qHTS assay to identify small molecule antagonists of the androgen receptor (AR) signaling pathway using the MDA cell line (AID 743042; further: nearly all actives have a fitted effect of over 55% in size; further: potency means the concentration at half of the fitted maximal effect)
Summary of the method: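 Antagonist mode: compounds plus R1881 agonist added to MDA-kb2 AR-luc cells, incubated 16 h at 37C. Luciferase reporter luminescence quantified, with multiplexed CellTiter-Fluor readout for cell viability.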

Measured: Potency
On the % scale 0 is the no-effect control and ±100 the full control effect.

Glucocorticoid receptor (Homo sapiens), sequence (P04150 whole entry, looked up): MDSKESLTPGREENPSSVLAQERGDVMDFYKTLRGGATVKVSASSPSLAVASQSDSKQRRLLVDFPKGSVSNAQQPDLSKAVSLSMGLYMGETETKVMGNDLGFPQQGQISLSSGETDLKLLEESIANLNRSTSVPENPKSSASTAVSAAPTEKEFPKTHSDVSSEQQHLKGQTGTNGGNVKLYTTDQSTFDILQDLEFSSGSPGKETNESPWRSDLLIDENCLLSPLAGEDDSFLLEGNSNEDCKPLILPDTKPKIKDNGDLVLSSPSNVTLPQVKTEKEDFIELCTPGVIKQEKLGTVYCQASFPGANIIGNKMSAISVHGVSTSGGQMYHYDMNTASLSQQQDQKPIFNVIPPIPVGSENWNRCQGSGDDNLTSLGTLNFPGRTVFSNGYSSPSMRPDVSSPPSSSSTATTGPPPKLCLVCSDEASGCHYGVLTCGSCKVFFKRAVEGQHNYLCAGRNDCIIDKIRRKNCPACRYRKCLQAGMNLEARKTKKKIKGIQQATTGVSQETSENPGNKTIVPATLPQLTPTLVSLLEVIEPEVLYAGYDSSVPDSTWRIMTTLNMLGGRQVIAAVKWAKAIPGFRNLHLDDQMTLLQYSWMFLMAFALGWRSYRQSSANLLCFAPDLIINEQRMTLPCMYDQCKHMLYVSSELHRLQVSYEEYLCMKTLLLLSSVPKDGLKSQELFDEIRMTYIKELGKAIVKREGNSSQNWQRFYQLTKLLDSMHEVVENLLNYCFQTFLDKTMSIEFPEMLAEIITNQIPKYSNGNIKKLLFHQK
Androgen receptor (Homo sapiens), sequence (P10275 whole entry, looked up): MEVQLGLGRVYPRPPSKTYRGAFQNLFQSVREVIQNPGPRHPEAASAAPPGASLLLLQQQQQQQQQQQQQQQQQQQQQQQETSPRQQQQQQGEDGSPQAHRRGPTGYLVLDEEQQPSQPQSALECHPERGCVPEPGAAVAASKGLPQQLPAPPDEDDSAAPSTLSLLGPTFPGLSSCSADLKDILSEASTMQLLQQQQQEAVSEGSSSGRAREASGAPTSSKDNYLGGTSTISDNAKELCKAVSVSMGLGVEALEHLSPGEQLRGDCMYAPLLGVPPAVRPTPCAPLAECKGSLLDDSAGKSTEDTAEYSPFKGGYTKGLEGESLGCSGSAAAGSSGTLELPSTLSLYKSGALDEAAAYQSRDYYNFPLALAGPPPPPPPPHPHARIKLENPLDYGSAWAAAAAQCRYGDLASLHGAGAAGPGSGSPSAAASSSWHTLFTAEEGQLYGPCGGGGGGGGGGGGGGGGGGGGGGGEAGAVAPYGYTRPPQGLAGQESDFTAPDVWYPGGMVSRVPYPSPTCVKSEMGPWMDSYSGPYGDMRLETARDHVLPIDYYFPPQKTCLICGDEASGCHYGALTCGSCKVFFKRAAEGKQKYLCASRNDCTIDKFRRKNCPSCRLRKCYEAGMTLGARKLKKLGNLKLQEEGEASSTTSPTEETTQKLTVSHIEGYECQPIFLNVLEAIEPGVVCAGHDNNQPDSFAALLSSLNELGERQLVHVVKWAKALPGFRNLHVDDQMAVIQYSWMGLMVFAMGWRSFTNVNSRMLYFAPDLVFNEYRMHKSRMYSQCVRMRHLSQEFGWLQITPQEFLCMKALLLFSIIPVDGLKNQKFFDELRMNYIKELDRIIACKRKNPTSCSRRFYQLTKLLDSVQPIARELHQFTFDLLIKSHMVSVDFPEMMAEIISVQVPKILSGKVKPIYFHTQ

CC(C)(C)CC(C)(C)c1ccc(O)c(-n2nc3ccccc3n2)c1
inactive: [1] | [2] | [3] | [4] | [5] | [6] | [7] | [8] | [9] | [10] | [12] | [13] | [14] | [15] | [16]
active: [11] 49.7 µM | [17] 26.6 µM and 30.6 µM | [18] 21.1 µM and 62 µM and 27.3 µM

CCCCC/C(C=O)=C\c1ccccc1
inactive: [1] | [2] | [3] | [4] | [5] | [6] | [7] | [8] | [9] | [10] | [11] | [12] | [13] | [14] | [15] | [16] | [18]
inactive and 61.2 µM (active): [17]

NC(=O)NO
inactive: [1] | [2] | [3] | [4] | [5] | [6] | [7] | [8] | [9] | [10] | [11] | [12] | [14] | [15] | [16] | [17] | [18]
inactive and 61.1 µM (active): [13]

NCCNc1cccc2ccccc12
inactive: [1] | [2] | [3] | [4] | [5] | [6] | [7] | [8] | [9] | [10] | [11] | [12] | [14] | [15] | [19] | [16]
inactive and 54.4 µM (active): [13] | [20]
active: [17] 27.3 µM and 29.9 µM | [18] 26.6 µM and 54.4 µM and 59.6 µM

NC(=O)OCC(COC(N)=O)c1ccccc1
inactive: [1] | [2] | [3] | [4] | [5] | [6] | [7] | [8] | [9] | [10] | [11] | [12] | [13] | [14] | [15] | [19] | [16] | [20] | [17] | [18]

C=C(C)OC(C)=O
inactive: [1] | [2] | [3] | [4] | [5] | [6] | [7] | [8] | [9] | [10] | [11] | [12] | [13] | [14] | [15] | [16] | [18]

Cc1cccc(Nc2cc(Cl)nc(SCC(=O)O)n2)c1C
inactive: [1] | [2] | [3] | [4] | [5] | [6] | [7] | [8] | [9] | [10] | [11] | [12] | [13] | [14] | [15] | [19] | [16] | [20] | [17] | [18]

N[C@@H](Cc1c[nH]c2ccccc12)C(=O)O
inactive: [1] | [2] | [3] | [4] | [5] | [6] | [7] | [8] | [9] | [10] | [11] | [12] | [13] | [14] | [15] | [16] | [17] | [18]

CCOC(=O)C(C)(C)Oc1ccc(Cl)cc1
inactive: [1] | [2] | [3] | [4] | [5] | [6] | [7] | [8] | [9] | [10] | [11] | [12] | [13] | [14] | [15] | [16] | [17] | [18]

CCCCCCCCCCCCCCCCCC(=O)OCC(O)CO (stereo not given)
inactive: [1] | [2] | [3] | [4] | [5] | [6] | [7] | [8] | [9] | [10] | [11] | [12] | [13] | [14] | [15] | [16] | [17] | [18]

CC(C)Cc1ccc(C(C)C(=O)O)cc1 (stereo not given)
inactive: [1] | [2] | [3] | [4] | [5] | [6] | [7] | [8] | [9] | [10] | [11] | [12] | [13] | [14] | [15] | [16] | [17] | [18]

NC(N)=NC(N)=NCCc1ccccc1
active: [13] 29.8 µM and 17.1 µM and 27.3 µM | [14] 17.1 µM [middle of 4 runs] | [18] 60.8 µM
inactive: [1] | [2] | [3] | [4] | [5] | [6] | [7] | [8] | [9] | [10] | [11] | [15] | [17]

COC(=O)c1ccc(C=O)cc1
inactive: [1] | [2] | [3] | [4] | [5] | [6] | [7] | [8] | [9] | [10] | [11] | [12] | [13] | [14] | [15] | [16] | [17] | [18]

OCCCc1ccccc1
inactive: [1] | [2] | [3] | [4] | [5] | [6] | [7] | [8] | [9] | [10] | [11] | [12] | [13] | [14] | [15] | [16] | [17] | [18]

Source: PubChem BioAssay (Tox21)
